# Experimental data as given in PubChem BioAssay AID1910 (Broad Institute, 2009).
# Hit rate of the full screen: of about 300,000 compounds, about 950 (0.32%) were called active.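 Rule for the calls: active = mean activation of at least 10% of the iron chelator positive control signal, with at least half of replicates also reaching 10%; inconclusive = mean and replicate majority disagree about reaching 10%; inactive = mean and most replicates under 10%.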 Only a selection was taken, and actives are over-represented in it overall.
# Assay: hypoxia response element reporter activation – cell-based, U2OS HRE-luciferase, luminescence, primary screen (AID 1910)
# Conditions: active compounds read high, screened at 7.5 µM (by protocol), normalized: DMSO 0%, desferrioxamine 100%
row,Structure (SMILES),activation
1,CC(C)CN(CC(C)C)C(=O)CN1c2cccc3cccc(c23)S1(=O)=O,-19% (inactive)
2,Cc1ccc2[nH]c3c(=O)n(CC(=O)NCCc4ccc(Cl)cc4)ncc3c2c1,0.0828% (inactive)
3,Cc1cc(N2CCN(c3ccccc3)CC2)nc(N2CCOCC2)n1,-0.818% (inactive)
4,O=C(NC1CC1)C(Cc1ccccc1)NS(=O)(=O)c1ccccc1F (configuration not stated),-30.3% (inactive)
5,O=C(Nc1cccc(F)c1)c1coc(=O)c(Br)c1,0.54% (inactive)
6,Oc1ccc(Br)cc1/C=N/Nc1ccccn1,90.5% (active)
7,O=C(CSCc1ccc(Br)cc1)Nc1ccc(S(=O)(=O)N2CCCCCC2)cc1,-0.637% (inactive)
8,Cc1cc(NC(=O)CSC2=NS(=O)(=O)c3cc(Cl)ccc3N2)no1,1.88% (inactive)
9,Cc1ccc(SCC(=O)Nc2nncs2)cc1,-0.275% (inactive)
10,O=C(NCCCN1CCCC1=O)c1cccc(S(=O)(=O)NCc2ccccc2)c1,-0.752% (inactive)
11,Nc1ccc(C(=O)NCc2ccccc2)cc1,-0.0134% (inactive)
12,COc1ccc(CCNC(=O)CSc2nnc3ccc(-c4ccncc4)nn23)cc1,-0.329% (inactive)
13,O=C(COc1coc(CN2CCN(c3ccccc3F)CC2)cc1=O)N1CCc2ccccc21,0.2% (inactive)
14,C1CC1Cc1noc(CN2CCN(CC3CC3)CC2)n1,75.3% (active)
15,CCNS(=O)(=O)c1ccc(NC(=O)c2cncc(Br)c2)cc1,94.2% (active)
16,O=C(Cc1ccc(Br)cc1)NCCc1ccccc1,0.0277% (inactive)
17,Cc1ccc(OCC(=O)NC(C)c2ccccc2)c([N+](=O)[O-])n1 (configuration not stated),-1.24% (inactive)
18,C/C(=N\NC(=O)Cc1ccc(Cl)cc1)c1ccccn1,17.7% (active)
19,Oc1ccc(/C=N/NC2=NCCCCC2)c(O)c1,1.31% (inactive)
20,Nc1nonc1-n1nnc(C(=O)N/N=C/c2ccccc2O)c1CN1CCCC1,-0.146% (inactive)
21,Cc1c(Cl)c([N+](=O)[O-])nn1CCCC(=O)Nc1cc(Cl)ccc1Cl,-0.466% (inactive)

row,Structure (SMILES),activation
1,CCN(CC)c1ccc(/C=N/NC(=O)CNC(=O)c2cccnc2)cc1,-0.424% (inactive)
2,COc1ccccc1NC(=O)C1CCN(C(=O)c2ccc(C(C)(C)C)cc2)CC1,24.7% (active)
3,O=C(NCCCN1CCOCC1)c1cc(-c2ccccc2F)no1,10.1% (active)
4,COc1cccc(N2CC(C(=O)NCc3n[nH]c(=O)c4ccccc34)CC2=O)c1 (configuration not stated),3.45% (inactive)
5,COc1ccc(CCNC(=O)CSc2nc(-c3ccc(OC)c(OC)c3)ccc2C#N)cc1,225% (active)
6,COc1ccccc1-c1cc(C(=O)NCCCn2ccnc2)no1,0.0935% (inactive)
7,c1ccc(-c2nc(NCc3ccco3)c3ccccc3n2)cc1,0.461% (inactive)
8,CCOc1cccc(/C=N/NC(=S)NCCN2CCOCC2)c1O,0.43% (inactive)
9,COc1ccc(S(=O)(=O)N2CCOC2CNC(=O)C(=O)NCc2ccncc2)cc1OC (configuration not stated),0.131% (inactive)
10,N#Cc1cccc(Nc2c3c(nc4ccccc24)CCCC3)c1,-0.204% (inactive)
11,COc1cc2c(cc1OC)/C(=C/C(=O)c1ccc(NC(C)=O)cc1)NCC2,-0.377% (inactive)
12,CCN(CC(=O)Nc1cc(Cl)ccc1C)C(=O)Cn1c(=O)cnc2ccccc21,-0.594% (inactive)
13,CN1CCN(c2ccc(S(=O)(=O)N3CCOCC3)cc2NC(=O)CCc2ccccc2)CC1,0.124% (inactive)
14,COc1cc(C2CC(=O)N3CN(Cc4ccccc4)CSC3=C2C#N)ccc1OCc1ccccc1 (configuration not stated),227% (active)
15,CCN1CCN(C(c2cccnc2)c2cc(Cl)c3cccnc3c2O)CC1 (configuration not stated),1.75% (inactive)
16,Cc1ccc(NC(=O)COc2coc(CN3CCc4ccccc4C3)cc2=O)cc1Cl,-0.873% (inactive)
17,O=C(CSc1nnc2c(n1)[nH]c1ccccc12)NC1CCCCC1,0.503% (inactive)
18,CC1C(=O)N2CCCc3cc(S(=O)(=O)NCc4ccc(F)cc4)cc1c32 (configuration not stated),2.62% (inactive)
19,COc1ccc(CNC(=O)C2CCN(C(=O)c3ccccc3)CC2)cc1,-0.358% (inactive)
20,COc1ccc(C(CNC(=O)c2cccc(NS(=O)(=O)c3ccc(C)c(F)c3)c2)N2CCCC2)cc1 (configuration not stated),-0.102% (inactive)
21,COc1ccc(NC(=O)C(C)N2c3cccc4cccc(c34)S2(=O)=O)c(OC)c1 (configuration not stated),0.272% (inactive)

row,Structure (SMILES),activation
1,CCN1CCN(C(=O)N(Cc2ccc(Cl)cc2)S(=O)(=O)c2ccc(C)cc2)CC1,1.75% (inactive)
2,CC(C)COc1ccc(C(=O)OCC(=O)NCCC2=CCCCC2)cc1,0.818% (inactive)
3,CC(=O)Nc1ccc(Nc2c3ccccc3nc3ccccc23)cc1,7.58% (inactive)
4,COc1ccccc1OCCCCCCN1CCN(C)CC1,0.237% (inactive)
5,NC(=O)c1ccsc1NC(=O)COC(=O)Cc1n[nH]c(=O)c2ccccc12,0.145% (inactive)
6,C/C=C/c1ccc(OCC(=O)OCC(=O)Nc2c(C)nn(-c3ccccc3)c2C)c(OC)c1,0.205% (inactive)
7,CCN(CC(=O)Nc1c(F)cccc1F)C(=O)c1ccc(Sc2nncn2C)c([N+](=O)[O-])c1,0.52% (inactive)
8,COc1ccccc1CCNS(=O)(=O)c1cc2c3c(c1)C(C)C(=O)N3CCC2 (configuration not stated),80.8% (active)
9,CC(=O)NCCC(=O)Nc1cc(S(=O)(=O)N2CCOCC2)ccc1N1CCOCC1,158% (active)
10,CC(C(=O)N1CCOCC1)N1c2cccc3cccc(c23)S1(=O)=O (configuration not stated),163% (active)
11,Cc1nnc(N/N=C/C2CC=CCC2)[nH]c1=O (configuration not stated),-0.414% (inactive)
12,O=C(Cc1ccccc1)n1nc(-c2ccccc2)nc1NCc1ccco1,1.38% (inactive)
13,Cc1c(C(=O)Nc2ccccn2)oc2ccc(Br)cc12,2.61% (inactive)
14,CC(NC(=O)c1ccccc1SCC(=O)N1CCCC1)c1ccccc1 (configuration not stated),-0.504% (inactive)
15,CC(=O)c1nn(-c2ccc(C)cc2)cc1C(=O)c1cccc(Br)c1,-0.49% (inactive)
16,O=C(Nc1ncccc1O)c1ccc(S(=O)(=O)N2CCCCCC2)cc1,3.25% (inactive)
17,Oc1ccc(CN2CCN(c3ncccn3)CC2)cc1,-0.81% (inactive)
18,CC(OC(=O)CCCc1c[nH]c2ccccc12)C(=O)Nc1ccc(S(N)(=O)=O)cc1 (configuration not stated),0.134% (inactive)
19,CCOc1ccc(NC(=O)c2ccc(NC(=O)CN3C(=O)C(=O)N(CC(C)C)C3=O)cc2)cc1,-0.207% (inactive)
20,Cc1cccc(C(=O)OC(C)CN2CCN(C)CC2)c1 (configuration not stated),3.11% (inactive)
